# Results reported in PubChem BioAssay.
# “And” between values parts separate entries of the source, which are not always exact repeats. Identical values can stand only once. For some of these results: Results with a measured potency or affinity are listed apart. Where a structure was tested more than once in an assay, its records may differ in their call. The source made the active and inactive calls. Unless noted, no rule for the calls is given here.
# How the values were obtained:
# [1] = antimalarial activity against Dd2 strain (AID 2302;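 active = growth inhibition above 50% at the single 2 µM test dose, taken to imply half-maximal potency below 2 µM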;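 also: 0% = DMSO untreated growth and 100% = chloroquine plus artemisinin killed control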); conditions: P. falciparum Dd2 in RBCs, LDH growth readout, 72 h; at 2 µM; stronger effect = higher value
# [2] = human hepatoma cell viability loss – ATP luminescence, cytotoxicity control for P. falciparum antimalarial project, primary screen (AID 2303;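 active = inhibition above 50%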;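 also: 0% = DMSO wells and 100% = digitonin-killed cells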); conditions: HepG2 viability, 24-48 h, at 10 µM, stronger effect = higher value
# [3] = target: L-lactate dehydrogenase (Plasmodium falciparum (isolate CDC / Honduras)) (UniProt Q27743); assay: PfLDH activity inhibition – cell lysate, 3D7 strain, counter-screen for P. falciparum growth inhibition project (AID 2304);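 also: 0% = vehicle and 100% = reference inhibitor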; conditions: P. falciparum 3D7 crude extract, LDH APAD/NBT absorbance; at 2 µM; stronger effect = higher value
# Chain of L-lactate dehydrogenase (Plasmodium falciparum (isolate CDC / Honduras)) (Q27743 whole entry, looked up): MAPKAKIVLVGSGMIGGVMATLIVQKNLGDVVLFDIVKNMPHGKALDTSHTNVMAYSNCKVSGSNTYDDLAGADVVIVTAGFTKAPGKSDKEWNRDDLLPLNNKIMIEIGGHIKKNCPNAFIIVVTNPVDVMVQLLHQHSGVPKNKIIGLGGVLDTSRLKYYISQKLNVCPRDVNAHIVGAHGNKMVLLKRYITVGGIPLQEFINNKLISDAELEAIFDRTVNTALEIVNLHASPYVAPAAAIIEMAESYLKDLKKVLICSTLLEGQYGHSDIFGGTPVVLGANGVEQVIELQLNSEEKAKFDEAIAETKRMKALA
# [4] = inhibition of 3D7 malaria parasite growth – strain 3D7 (AID 2306);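 also: 0% = DMSO wells and 100% = chloroquine plus artemisinin control wells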; conditions: P. falciparum 3D7 erythrocytic growth, LDH absorbance, 72 h; at 2 µM; stronger effect = higher value
# [5] = target: Calcium-dependent protein kinase 1 (Plasmodium falciparum (isolate 3D7)) (UniProt P62344); assay: PfCDPK1 kinase inhibitors, biochemical, TCAMS library (AID 1159585; cut-off not given, nearly all actives have IC50 up to about 0.98 µM;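 also: inhibitors leave more ATP so luminescence rises with inhibition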); conditions: recombinant PfCDPK1, Kinase-Glo ATP depletion luminescence
# Chain of Calcium-dependent protein kinase 1 (Plasmodium falciparum (isolate 3D7)) (P62344 whole entry, looked up): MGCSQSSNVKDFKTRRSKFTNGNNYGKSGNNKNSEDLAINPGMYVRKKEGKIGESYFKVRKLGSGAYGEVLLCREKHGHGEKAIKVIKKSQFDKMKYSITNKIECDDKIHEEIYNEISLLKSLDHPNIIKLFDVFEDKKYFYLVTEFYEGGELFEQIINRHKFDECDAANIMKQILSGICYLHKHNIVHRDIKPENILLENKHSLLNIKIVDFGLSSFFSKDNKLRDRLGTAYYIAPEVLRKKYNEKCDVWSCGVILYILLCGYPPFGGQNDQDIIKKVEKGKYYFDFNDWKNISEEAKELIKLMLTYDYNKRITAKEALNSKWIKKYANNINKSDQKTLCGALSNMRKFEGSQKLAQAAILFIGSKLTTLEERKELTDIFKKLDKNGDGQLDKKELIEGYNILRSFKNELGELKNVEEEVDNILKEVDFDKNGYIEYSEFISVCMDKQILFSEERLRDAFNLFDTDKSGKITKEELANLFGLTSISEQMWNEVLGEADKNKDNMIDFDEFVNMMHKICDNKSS
# [6] = target: Plasmodium falciparum protein kinase 6 (PK6, PF3D7_1337100) (UniProt Q8IDW1); assay: PfPK6 kinase inhibitors, biochemical, TCAMS library (AID 1159586); conditions: recombinant PfPK6, Kinase-Glo ATP depletion luminescence
# Chain of Plasmodium falciparum protein kinase 6 (PK6, PF3D7_1337100) (Q8IDW1 1-305): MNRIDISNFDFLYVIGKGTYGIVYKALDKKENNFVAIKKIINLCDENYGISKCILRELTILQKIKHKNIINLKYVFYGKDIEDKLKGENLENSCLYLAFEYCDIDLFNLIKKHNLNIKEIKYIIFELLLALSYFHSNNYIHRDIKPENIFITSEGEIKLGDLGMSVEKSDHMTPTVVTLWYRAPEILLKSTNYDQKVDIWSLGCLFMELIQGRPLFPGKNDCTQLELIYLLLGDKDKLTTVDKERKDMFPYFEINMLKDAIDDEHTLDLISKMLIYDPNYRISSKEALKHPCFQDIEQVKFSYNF
# [7] = target: Protein kinase 7 (PK7), Plasmodium falciparum 3D7 (PF3D7_0213400) (UniProt Q7YTF7); assay: inhibition of Plasmodium PK7 catalytic activity – biochemical, TCAMS antimalarial set, Kinase-Glo luminescence (AID 1159587); conditions: recombinant PfPK7, Kinase-Glo ATP depletion luminescence
# Chain of Protein kinase 7 (PK7), Plasmodium falciparum 3D7 (PF3D7_0213400) (Q7YTF7 1-343): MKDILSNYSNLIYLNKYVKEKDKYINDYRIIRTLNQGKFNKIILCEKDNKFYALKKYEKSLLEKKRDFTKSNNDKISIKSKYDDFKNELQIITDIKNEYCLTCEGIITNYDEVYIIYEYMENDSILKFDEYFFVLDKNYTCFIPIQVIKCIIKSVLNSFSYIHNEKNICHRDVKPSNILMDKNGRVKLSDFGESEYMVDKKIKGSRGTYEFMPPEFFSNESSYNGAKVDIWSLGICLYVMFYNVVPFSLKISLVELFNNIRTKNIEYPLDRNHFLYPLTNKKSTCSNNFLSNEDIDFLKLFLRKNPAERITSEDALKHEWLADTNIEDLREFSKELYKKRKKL
# [8] = target: Calcium-dependent protein kinase 4 (Plasmodium falciparum (isolate 3D7)) (UniProt Q8IBS5); assay: PfCDPK4 kinase inhibitors, biochemical, TCAMS library (AID 1159588; cut-off not given, nearly all actives have IC50 up to about 0.91 µM); conditions: recombinant PfCDPK4, Kinase-Glo ATP depletion luminescence
# Chain of Calcium-dependent protein kinase 4 (Plasmodium falciparum (isolate 3D7)) (Q8IBS5 whole entry, looked up): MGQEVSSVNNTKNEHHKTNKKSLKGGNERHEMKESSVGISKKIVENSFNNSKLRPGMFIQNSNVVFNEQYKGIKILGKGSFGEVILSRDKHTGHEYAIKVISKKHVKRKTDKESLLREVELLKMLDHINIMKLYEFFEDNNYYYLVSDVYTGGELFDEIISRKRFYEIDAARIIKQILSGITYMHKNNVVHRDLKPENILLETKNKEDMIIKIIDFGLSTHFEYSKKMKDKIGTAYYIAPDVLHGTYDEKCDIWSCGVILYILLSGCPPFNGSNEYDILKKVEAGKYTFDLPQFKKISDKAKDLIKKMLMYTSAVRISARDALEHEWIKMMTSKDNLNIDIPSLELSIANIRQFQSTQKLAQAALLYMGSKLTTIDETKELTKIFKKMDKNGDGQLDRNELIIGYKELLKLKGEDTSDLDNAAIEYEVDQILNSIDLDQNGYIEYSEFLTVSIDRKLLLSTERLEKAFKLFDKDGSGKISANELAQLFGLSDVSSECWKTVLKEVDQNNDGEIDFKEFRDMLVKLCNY
SMILES,growth inhibition [1],inhibition [2],inhibition [3],growth inhibition [4],outcome [5],outcome [6],outcome [7],outcome [8]
CC(Cc1ccc(OCCCCOc2ccccc2)cc1)NCCCN1CCOCC1 (centres undefined),78% (active),98% (active),-2% (inactive),98% (active),inactive,inactive,inactive,inactive
CC1(C)CCCN(C(=O)Cc2ccc3c(c2)CCCC3)C1CN1CC=CC1 (centres undefined),1% (inactive),-3% (inactive),-1% (inactive),98% (active),inactive,inactive,inactive,inactive
COC(=O)/C=C/c1ccc(CC(C)NCC(O)c2cccc(Cl)c2)cc1 (centres undefined),73% (active),2% (inactive),5% (inactive),99% (active),inactive,inactive,inactive,inactive
O=C(/C=C/c1ccc(Cl)cc1Cl)NC1CCC(CN2CCC(c3c[nH]c4ccccc34)CC2)CC1 (centres undefined),79% (active),37% (inactive),7% (inactive),101% (active),inactive,inactive,inactive,inactive
OC1(CNCc2ccccc2)CCN(CCc2c[nH]c3ccc(F)cc23)CC1,4% (inactive),39% (inactive),-2% (inactive),100% (active),inactive,inactive,inactive,inactive
O=C(Cc1cc(=O)oc2cc(O)ccc12)NC1CCC(CN2CCC(c3c[nH]c4ccccc34)CC2)CC1 (centres undefined),-10% (inactive),5% (inactive),-1% (inactive),96% (active),inactive,inactive,inactive,inactive
CCCCn1c(C)c(C(=O)OCC)c2cc(OC(C)=O)c(Br)cc21,79% (active),-8% (inactive),-1% (inactive),98% (active),inactive,inactive,inactive,inactive
CCCCCCCSc1ccc(CC(C)NCC(O)c2cccc(Cl)c2)cc1 (centres undefined),99% (active),94% (active),-3% (inactive),100% (active),inactive,inactive,inactive,inactive
O=C(NC1CCC(CN2CCC(c3c[nH]c4ccccc34)CC2)CC1)c1ccc(-c2ccccc2[N+](=O)[O-])o1 (centres undefined),34% (inactive),24% (inactive),-2% (inactive),100% (active),inactive,inactive,inactive,inactive
O=C(/C=C/c1ccc(Cl)c(Cl)c1)NC1CCC(CN2CCC(c3c[nH]c4ccc(O)cc34)CC2)CC1 (centres undefined),99% (active) and 101% (active),38% (inactive) and 35% (inactive),-1% (inactive) and 6% (inactive),100% (active) and 101% (active),inactive,inactive,inactive,inactive
CCOC(=O)c1c(CN2CCN(C)CC2)n(Cc2ccccc2)c2cc(Br)c(O)cc12,46% (inactive),11% (inactive),-5% (inactive),100% (active),inactive,inactive,inactive,inactive
CC(C)CNCc1cccc(-c2cccc(CN(C(=O)c3cccs3)C3CCN(Cc4ccccc4)CC3)c2)c1,36% (inactive),14% (inactive),-4% (inactive),90% (active),inactive,inactive,inactive,inactive
Cc1[nH]c2ccccc2c1C1=CCN(CCCCCNC(=O)/C=C/c2ccc(Cl)c(Cl)c2)CC1,89% (active),28% (inactive),-1% (inactive),97% (active),inactive,inactive,inactive,inactive
Cc1[nH]c2cc(Cl)ccc2c1C1=CCN(CCN2CCOc3c(Br)cccc3C2=O)CC1,58% (active),1% (inactive),4% (inactive),90% (active),inactive,inactive,inactive,inactive
O=C(/C=C/c1ccc(Cl)c(Cl)c1)N1CCC(CN2CCC(c3cn(CC(=O)N4CCCCC4)c4ccccc34)CC2)CC1,65% (active),52% (active),-2% (inactive),100% (active),inactive,inactive,inactive,inactive
COc1ccc(-c2ccccc2)cc1NC(=S)NC1CCC(CN2CCC(c3c[nH]c4ccccc34)CC2)CC1 (centres undefined),98% (active) and 95% (active),51% (active) and 27% (inactive),-7% (inactive) and -5% (inactive),102% (active) and 100% (active),inactive,inactive,inactive,inactive
COc1cccc(C2(C)CCN(CCCCNC(=O)c3ccc(NC(=O)c4ccc(Cl)cc4)cc3)CC2)c1,72% (active),19% (inactive),8% (inactive),97% (active),inactive,inactive,inactive,inactive
S=C(NCC1CCCCC1)NC1CCC(CN2CCC(c3c[nH]c4ccccc34)CC2)CC1 (centres undefined),10% (inactive),29% (inactive),6% (inactive),88% (active),inactive,inactive,inactive,inactive
COC(=O)c1ccc(CC(C)NCC(O)c2cc(Cl)c(N)c(Cl)c2)cc1 (centres undefined),66% (active),-2% (inactive),-7% (inactive),91% (active),inactive,inactive,inactive,inactive

SMILES,growth inhibition [1],inhibition [2],inhibition [3],growth inhibition [4],outcome [5],outcome [6],outcome [7],outcome [8]
COc1ccc(C[C@H](C)NC[C@H](O)c2cccc(Cl)c2)cc1F,75% (active),6% (inactive),-2% (inactive),89% (active),inactive,inactive,inactive,inactive
CO/C=C(/C(=O)OC)c1ccccc1Oc1cc(Oc2ccccc2C#N)ncn1,98% (active),7% (inactive),3% (inactive),98% (active),inactive,inactive,inactive,inactive
O=C(Nc1ccc(Oc2ccccc2)cc1)N1CCC(CN2CCC(c3c[nH]c4ccccc34)CC2)CC1,59% (active),53% (active),-1% (inactive),100% (active),inactive,inactive,inactive,inactive
Cc1cc(O)cc2c(C3CCN(CC4CCC(NC(=O)/C=C/c5ccccc5Cl)CC4)CC3)c[nH]c12 (centres undefined),84% (active),21% (inactive),1% (inactive),99% (active),inactive,inactive,inactive,inactive
O=C(c1ccccc1)[C@H]1C[C@@H]1CN1CC=C(c2c[nH]c3ccccc23)CC1,73% (active),4% (inactive),-6% (inactive),95% (active),inactive,inactive,inactive,inactive
O=C(NC1CCC(CN2CCC(c3c[nH]c4ccccc34)CC2)CC1)c1cc(-c2ccccc2Cl)n(-c2cccc(Cl)c2)n1 (centres undefined),24% (inactive),58% (active),4% (inactive),95% (active),inactive,inactive,inactive,inactive
CC(Cc1ccc(OCc2ccccc2)c(Cl)c1)NCC(O)c1cccc(C(F)(F)F)c1 (centres undefined),95% (active),-2% (inactive),-4% (inactive),97% (active),inactive,inactive,inactive,inactive
Oc1ccc(Cl)cc1CN1CCC(CCOC(c2ccccc2)c2ccccc2)CC1,99% (active),14% (inactive),4% (inactive),98% (active),inactive,inactive,inactive,inactive
Cc1[nH]c2ccc(O)cc2c1C1CCN(CC2CCC(NC(=O)/C=C/c3c(Cl)cccc3Cl)CC2)CC1 (centres undefined),93% (active),25% (inactive),-3% (inactive),103% (active),inactive,inactive,inactive,inactive
CN(c1ccnc(Nc2ccc(CS(C)(=O)=O)cc2)n1)C1CCN(Cc2ccccc2)CC1,9% (inactive),10% (inactive),1% (inactive),83% (active),inactive,inactive,inactive,inactive
CC[C@H]1CN2CC[C@H]1C[C@H]2[C@H](O)c1cc(N2CCCC2)nc2ccc(OC)cc12,100% (active),-13% (inactive),6% (inactive),98% (active),inactive,inactive,inactive,inactive
CC[C@H]1CN2CC[C@@H]1C[C@H]2[C@H](O)c1cc(N2CCC(O)CC2)nc2ccc(OC)cc12,92% (active),15% (inactive),3% (inactive),99% (active),inactive,inactive,inactive,inactive
Cc1ccc(C(=O)Nc2ccnc(N(C)C3CCN(Cc4cccc(O)c4)CC3)c2)cn1,1% (inactive),0% (inactive),4% (inactive),90% (active),inactive,inactive,inactive,inactive
COc1ccc2[nH]cc(C3=CCN(Cc4ccccc4)CC3)c2c1,84% (active),51% (active),-5% (inactive),90% (active),inactive,inactive,inactive,inactive
S=C(NCCc1ccc(Cl)cc1)NC1CCC(CN2CCC(c3c[nH]c4ccccc34)CC2)CC1 (centres undefined),34% (inactive) and 84% (active),37% (inactive) and 42% (inactive),-2% (inactive) and -8% (inactive),100% (active) and 101% (active),inactive,inactive,inactive,inactive
CC(=O)C1(c2ccccc2)CCN(CCC2(c3ccc(Cl)c(Cl)c3)CN(C(=O)c3cccc(Cl)c3)CCO2)CC1 (centres undefined),61% (active),37% (inactive),-3% (inactive),90% (active),inactive,inactive,inactive,inactive
COc1ccc(F)cc1-c1csc(N(c2ccc(F)cc2)C2CCNCC2)n1,-3% (inactive),15% (inactive),-1% (inactive),94% (active),inactive,inactive,inactive,inactive
CN1CC=C(c2c[nH]c3ccc(Oc4ccccc4)cc23)CC1,98% (active),40% (inactive),-7% (inactive),98% (active),inactive,inactive,inactive,inactive
O=C(/C=C/c1cc(F)c(F)cc1F)N1CCC(CN2CCC(c3c[nH]c4ccccc34)CC2)CC1,3% (inactive),26% (inactive),1% (inactive),93% (active),inactive,inactive,inactive,inactive
